The record followed here is the antibiotic and cytotoxicity screens of Wong et al. (2023).

Screen size: about 39,000 compounds; about 3,300 (8.5%) were called active. The sample as a whole holds a higher share of actives than the screen did.

This test has as its system HepG2. The test can be described thus: cytotoxicity call (relative viability < 0.9). The note with it: 10 µM.
In the case of `C[C@H](CO)N1C[C@H](C)[C@@H](CN(C)C(=O)Nc2ccc3c(c2)OCO3)OCc2ccccc2-c2c(n(C)c3ccccc23)C1=O`, the cytotoxicity call was “inactive”. For the molecule `Cc1ccc(S(=O)(=O)N(C)C[C@@H]2OCCCC[C@@H](C)Oc3ccc(NC(=O)NC4CCCCC4)cc3C(=O)N([C@@H](C)CO)C[C@H]2C)cc1`, the cytotoxicity call was “inactive”. As to `COc1ccc(S(=O)(=O)N(C)C[C@@H]2Oc3c(NC(=O)Nc4c(C)noc4C)cccc3C(=O)N([C@H](C)CO)C[C@@H]2C)cc1`, the cytotoxicity call is “inactive”. Under `Cc1ccc(S(=O)(=O)Nc2ccc3c(c2)C(=O)N([C@H](C)CO)C[C@H](C)[C@H](CN(C)Cc2ccc(Cl)c(Cl)c2)OCCCC[C@@H](C)O3)cc1` stands “active”; under `Cc1cc(C(=O)Nc2cccc3c2O[C@@H](CN(C)C(=O)Nc2c(C)noc2C)[C@@H](C)CN([C@@H](C)CO)C3=O)n(C)n1`, “inactive”. For the molecule `C[C@@H]1CN([C@@H](C)CO)C(=O)c2cc(NC(=O)Nc3ccccc3)ccc2O[C@@H](C)CCCCO[C@H]1CN(C)C(=O)CCC(F)(F)F`, the cytotoxicity call was “inactive”. Under `C[C@@H]1CN([C@H](C)CO)C(=O)c2cc(NS(=O)(=O)c3ccc(F)cc3)ccc2O[C@@H](C)CCCCO[C@H]1CN(C)Cc1ccc(C(F)(F)F)cc1` stands “inactive”; under `C[C@H]1CN([C@@H](C)CO)C(=O)c2cccc(NS(=O)(=O)c3cccs3)c2O[C@H]1CN(C)Cc1ccc(Oc2ccccc2)cc1`, “inactive”; under `C[C@H](CO)N1C[C@H](C)[C@H](CN(C)Cc2ccc(C(=O)O)cc2)OCCCC[C@H](C)Oc2ccc(NS(=O)(=O)c3ccc(Cl)cc3)cc2C1=O`, “inactive”. As for `CN(C)C(=O)c1ccc(-c2ccc3n(c2=O)C[C@@H]2[C@@H](CO)[C@H](C(=O)NCCc4ccccc4)N[C@H]32)cc1`, the cytotoxicity call was “inactive”.

With `COCC(=O)N1C[C@@H](C)[C@@H](OC)CN(C)C(=O)c2ccc(NC(=O)c3ccc(F)cc3)cc2OC[C@H]1C`, the cytotoxicity call was “inactive”.

As for `C[C@@H]1CN([C@@H](C)CO)C(=O)c2cccc(NC(=O)Nc3cccc4ccccc34)c2O[C@H]1CN(C)S(=O)(=O)c1ccccc1F`, the cytotoxicity call is “inactive”. `COc1ccc(S(=O)(=O)N[C@H]2CC[C@@H](CCNC(=O)CN3CCOCC3)O[C@@H]2CO)cc1`: the cytotoxicity call is “inactive”.

Regarding `COc1ccc(NC(=O)Nc2ccc3c(c2)C(=O)N([C@H](C)CO)C[C@@H](C)[C@@H](CN(C)C(=O)c2ccccc2)OCCCC[C@H](C)O3)cc1`, the cytotoxicity call is “inactive”. `CC(C)c1ccc2c(ccc[n+]2C)c1`: the cytotoxicity call is “inactive”. For `O=C(C[C@@H]1C[C@H]2c3cc(NC(=O)c4ccc5c(c4)OCO5)ccc3O[C@H]2[C@H](CO)O1)NCc1ccc(Oc2ccccc2)cc1`, the cytotoxicity call was “inactive”. The same measure for `Cc1noc(C)c1NC(=O)N(C)C[C@H]1Oc2c(NC(=O)Nc3ccc(C(F)(F)F)cc3)cccc2C(=O)N([C@@H](C)CO)C[C@H]1C`: “active”; for `C[C@H](CO)N1C[C@H](C)[C@H](CN(C)Cc2ccc(C(F)(F)F)cc2)OCCCC[C@H](C)Oc2ccc(NC(=O)Nc3ccc(F)cc3)cc2C1=O`: “active”; for `Cc1c(C(=O)Nc2ccc(Oc3ccnc4cc(OCC(C)(C)O)ccc34)c(F)c2)c(=O)n(-c2ccccc2)n1C`: “inactive”.

Take `C[C@@H]1CN([C@H](C)CO)C(=O)c2cc(NC(=O)Nc3ccc4c(c3)OCO4)ccc2O[C@H]1CN(C)Cc1ccc(Oc2ccccc2)cc1`: the cytotoxicity call is “inactive”.

On to `C[C@@H]1CCCCO[C@H](CN(C)Cc2ccc3c(c2)OCO3)[C@H](C)CN([C@@H](C)CO)C(=O)c2cc(NS(=O)(=O)c3ccc(Cl)cc3)ccc2O1`, for which the cytotoxicity call was “active”. For the molecule `O=C(NCCN1CCOCC1)[C@@H]1c2ccccc2C(=O)N(C2Cc3ccccc3C2)[C@H]1c1ccc(CO)cc1`, the cytotoxicity call was “inactive”.

`C[C@@H]1CN([C@@H](C)CO)C(=O)c2cc(-c3ccncc3)cnc2O[C@@H]1CN(C)S(=O)(=O)c1ccc(F)cc1`: the cytotoxicity call is “inactive”. Regarding `O=C(O[C@@H]1O[C@H]2COC(=O)c3cc(O)c(O)c(O)c3-c3c(cc(O)c(O)c3O)C(=O)O[C@@H]([C@H]1O)[C@@H]2OC(=O)c1cc(O)c(O)c(O)c1-c1c(C(=O)O)cc(O)c(O)c1O)c1cc(O)c(O)c(O)c1`, the cytotoxicity call was “active”. With `COc1ccc(S(=O)(=O)Nc2cccc3c2O[C@@H](CN(C)S(=O)(=O)c2ccc(F)cc2)[C@H](C)CN([C@@H](C)CO)C3=O)cc1`, the cytotoxicity call was “inactive”.

For the molecule `C[C@@H](N)c1cnn(-c2ccccc2F)c1`, the cytotoxicity call was “inactive”. `Cc1ccc(S(=O)(=O)N(C)C[C@@H]2OCCCC[C@@H](C)Oc3ccc(NC(=O)C4CCCCC4)cc3C(=O)N([C@H](C)CO)C[C@@H]2C)cc1`: the cytotoxicity call was “inactive”. Under `Cc1noc(C)c1S(=O)(=O)N(C)C[C@@H]1OCCCC[C@H](C)Oc2ccc(NC(=O)Nc3ccc(C(F)(F)F)cc3)cc2C(=O)N([C@H](C)CO)C[C@H]1C` stands “inactive”; under `C[C@H](CO)N1C[C@H](C)[C@@H](CN(C)CC2CCCCC2)Oc2ccc(NC(=O)Nc3ccccc3)cc2C1=O`, “inactive”; under `OC[C@H]1O[C@@H](n2cnc3c(NCc4ccco4)ncnc32)[C@H](O)[C@@H]1O`, “active”. Under `O=C(C[C@@H]1CC[C@@H]2[C@H](COC[C@H](O)CN2C(=O)Nc2ccc(Cl)cc2)O1)NC1Cc2ccccc2C1` stands “inactive”; under `C[C@@H]1CCCCO[C@H](CN(C)C(=O)NC2CCCCC2)[C@@H](C)CN([C@H](C)CO)C(=O)c2cc(NC(=O)Nc3ccc(F)cc3)ccc2O1`, “inactive”; under `CC(C)NCC(O)COc1cccc2ccccc12.Cl` (configuration not stated), “active”. The same measure for `O=C(CN1CCOCC1)NCC[C@H]1CC[C@@H](NC(=O)Cc2ccccn2)[C@@H](CO)O1`: “inactive”; for `C[C@H]1CN([C@@H](C)CO)C(=O)c2cccc(NC(=O)Nc3ccccc3)c2O[C@H]1CN(C)Cc1ccc(Oc2ccccc2)cc1`: “inactive”; for `C[C@@H]1CN([C@H](C)CO)C(=O)Cc2cc(NC(=O)Nc3ccc(C(F)(F)F)cc3)ccc2O[C@H]1CN(C)C(=O)Nc1ccccc1`: “inactive”.

As to `C[C@@H]1CCCCO[C@H](CN(C)CC2CCCCC2)[C@H](C)CN([C@@H](C)CO)C(=O)c2cc(NC(=O)Nc3ccc4c(c3)OCO4)ccc2O1`, the cytotoxicity call is “active”. The same measure for `Cn1ccnc1CN1CC[C@]2(COCCN(S(C)(=O)=O)C2)C1`: “inactive”; for `C[C@H](CO)N1C[C@H](C)[C@H](CN(C)S(C)(=O)=O)Oc2ccc(NS(=O)(=O)c3ccc(Cl)cc3)cc2C1=O`: “inactive”. Consider `COc1ccc(NC(=O)N[C@H]2CC[C@@H](CCNC(=O)CN3CCOCC3)O[C@@H]2CO)cc1`, for which the cytotoxicity call is “inactive”. Under `Cc1noc(C)c1S(=O)(=O)N(C)C[C@@H]1OCCCC[C@@H](C)Oc2ccc(N(C)C)cc2C(=O)N([C@H](C)CO)C[C@H]1C` stands “inactive”. On to `O=C1/C(=C/c2cccs2)CCC/C1=C\c1cccs1`, for which the cytotoxicity call was “inactive”. With `C[C@H](CO)N1C[C@H](C)[C@H](CN(C)Cc2ccc(-c3ccccc3)cc2)Oc2ccc(NC(=O)Nc3ccc(C(F)(F)F)cc3)cc2CC1=O`, the cytotoxicity call was “active”.

In the case of `C[C@H](CO)N1C[C@H](C)[C@H](CN(C)C(=O)Nc2cccc3ccccc23)Oc2ncc(/C=C/c3ccccc3)cc2C1=O`, the cytotoxicity call is “inactive”. `CC1(O)CCC(C(C)(C)O)CC1.O` (configuration not stated): the cytotoxicity call is “inactive”. Under `C[C@H]1CN([C@@H](C)CO)C(=O)c2cc(NS(=O)(=O)c3cccs3)ccc2O[C@@H]1CN(C)S(=O)(=O)c1ccc(F)cc1` stands “inactive”. Consider `C[C@@H]1CN([C@H](C)CO)C(=O)c2cccc(NS(C)(=O)=O)c2O[C@@H]1CN(C)S(=O)(=O)c1ccccc1`, for which the cytotoxicity call is “inactive”. The same measure for `COc1ccc(S(=O)(=O)N(C)C[C@H]2Oc3ncc(C#CC4(O)CCCC4)cc3C(=O)N([C@@H](C)CO)C[C@H]2C)cc1`: “inactive”; for `C[C@@H]1CN([C@@H](C)CO)S(=O)(=O)c2ccc(-c3cccnc3)cc2O[C@@H]1CN(C)CC1CCOCC1`: “inactive”; for `C[C@@H]1CN([C@@H](C)CO)C(=O)Cc2cc(NC(=O)c3ccncc3)ccc2O[C@H]1CN(C)Cc1ccc(-c2ccccc2)cc1`: “active”. As for `Cc1ccc2ncc(-c3ccc4cc(C)ccc4n3)cc2c1`, the cytotoxicity call is “inactive”. Consider `C[C@@H]1CCCCO[C@@H](CN(C)Cc2ccc(C(=O)O)cc2)[C@H](C)CN([C@H](C)CO)C(=O)c2cc(NC(=O)Nc3ccccc3)ccc2O1`, for which the cytotoxicity call is “inactive”. For `Cc1noc(C)c1NC(=O)Nc1ccc2c(c1)C(=O)N([C@@H](C)CO)C[C@H](C)[C@@H](CN(C)C(=O)Nc1ccc(F)cc1)OCCCC[C@@H](C)O2`, the cytotoxicity call is “inactive”. Regarding `COc1ccc(C(N)=O)cc1`, the cytotoxicity call is “inactive”. Turning to `Cc1noc(C)c1NC(=O)Nc1ccc2c(c1)C(=O)N([C@@H](C)CO)C[C@@H](C)[C@H](CN(C)CC1CC1)OCCCC[C@H](C)O2`, the cytotoxicity call is “inactive”. On to `C[C@H](CO)N1C[C@H](C)[C@H](CN(C)Cc2ccc(Oc3ccccc3)cc2)Oc2ccc(NC(=O)Nc3ccc(C(F)(F)F)cc3)cc2CC1=O`, for which the cytotoxicity call was “active”. Consider `C[C@@H]1CCCCO[C@@H](CN(C)CC2CCCCC2)[C@H](C)CN([C@H](C)CO)C(=O)c2cc(NC(=O)Nc3cccc4ccccc34)ccc2O1`, for which the cytotoxicity call was “active”. With `NCCCCCCNC(=O)[C@H]1C[C@H]2C(=O)N[C@@H](Cc3ccccc3)C(=O)N2[C@H]1c1cccc(OCCO)c1`, the cytotoxicity call was “inactive”. As to `Cc1cc(Nc2cc(C)on2)nc([C@H]2CCN(C(=O)CN)C2)n1`, the cytotoxicity call was “inactive”. As to `Cc1ccc(S(=O)(=O)N(C)C[C@H]2OCCCC[C@@H](C)Oc3ccc(NC(=O)C4CCCCC4)cc3C(=O)N([C@@H](C)CO)C[C@H]2C)cc1`, the cytotoxicity call was “inactive”. For the molecule `C[C@H](CO)N1C[C@H](C)[C@H](CN(C)S(C)(=O)=O)OCCCC[C@H](C)Oc2ccc(NS(=O)(=O)c3ccccc3)cc2C1=O`, the cytotoxicity call is “inactive”. As to `CCC1=NCCO1`, the cytotoxicity call was “inactive”.

For `O=C(C[C@@H]1C[C@H]2c3cc(NC(=O)c4ccc5c(c4)OCO5)ccc3O[C@H]2[C@@H](CO)O1)NCc1ccccn1`, the cytotoxicity call is “inactive”. Consider `COc1ccc2c3c([nH]c2c1)[C@@H](CO)N(C[C@]13CCN(CC1)C(=O)Nc1ccccc1)C(=O)Nc1ccc(cc1)F`, for which the cytotoxicity call is “inactive”. The same measure for `C[C@@H]1CCCCO[C@@H](CN(C)CC2CCCCC2)[C@H](C)CN([C@@H](C)CO)C(=O)c2cc(NC(=O)Nc3cccc4ccccc34)ccc2O1`: “active”; for `Cc1noc(C)c1NC(=O)Nc1ccc2c(c1)C(=O)N([C@@H](C)CO)C[C@H](C)[C@@H](CN(C)C(=O)Nc1ccccc1)OCCCC[C@H](C)O2`: “inactive”; for `O=c1[nH]cnc2c1ncn2C1OC(CO)C(O)C1O` (configuration not stated): “inactive”. For the molecule `COc1ccc(NC(=O)Nc2ccc3c(c2)C(=O)N([C@H](C)CO)C[C@@H](C)[C@H](CN(C)Cc2ccc(C(F)(F)F)cc2)O3)cc1`, the cytotoxicity call is “active”.

Turning to `C[C@H]1CN([C@@H](C)CO)C(=O)c2cccc(NC(=O)c3nc4ccccc4s3)c2O[C@@H]1CN(C)Cc1ccc(Oc2ccccc2)cc1`, the cytotoxicity call is “inactive”. In the case of `COC(=O)Nc1nc2ccc(S(=O)c3ccccc3)cc2[nH]1` (configuration not stated), the cytotoxicity call is “active”.
